High-throughput results (PubChem BioAssay)
CYP2C19 inhib = blockers of cytochrome P450 2C19 activity – biochemical, luminescence, ADME assay, primary screen; CYP2C19 Supersomes, luciferin-H EGE luminescence, 30 min; inhibition, % at 5 µM; hit rate 21% among 96,000; AID 778, 2007;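 active = CYP2C19 inhibition above a set limit at 5 µM in the primary screen, cut at about 50% in these data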;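 note: plate controls were negative control wells for no effect and 2.5 mM tranylcypromine positive control for full effect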
EphB4 ephrin blk = EphB4-ephrin-B2 interaction antagonists, primary screen, biochemical, TNYL-RAW peptide probe, fluorescence polarization. Ephrin type-B receptor 4 (Homo sapiens), P54760. EphB4 LBD / TNYL-RAW-Alexa532 peptide. inhibition, % at 7 µM. hit rate 0.15% among 97,000. AID 720, 2007;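 active = inhibition above the screen-wide mean inhibition plus 3 SD, cut at about 15% in these data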;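 note: 0% = DMSO wells and 100% = excess unlabeled TNYL-RAW peptide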
CYP2C9 inh = blockers of cytochrome P450 2C9 activity – biochemical, luminescence, ADME assay, primary screen. P11712. CYP2C9 Supersomes, luciferin-H conversion. inhibition, % at 5 µM. hit rate 20% among 96,000;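 active = blocking of liver enzyme CYP2C9 beyond about 50% at 5 µM, limit read from the data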
Target sequence (P11712 whole entry, looked up): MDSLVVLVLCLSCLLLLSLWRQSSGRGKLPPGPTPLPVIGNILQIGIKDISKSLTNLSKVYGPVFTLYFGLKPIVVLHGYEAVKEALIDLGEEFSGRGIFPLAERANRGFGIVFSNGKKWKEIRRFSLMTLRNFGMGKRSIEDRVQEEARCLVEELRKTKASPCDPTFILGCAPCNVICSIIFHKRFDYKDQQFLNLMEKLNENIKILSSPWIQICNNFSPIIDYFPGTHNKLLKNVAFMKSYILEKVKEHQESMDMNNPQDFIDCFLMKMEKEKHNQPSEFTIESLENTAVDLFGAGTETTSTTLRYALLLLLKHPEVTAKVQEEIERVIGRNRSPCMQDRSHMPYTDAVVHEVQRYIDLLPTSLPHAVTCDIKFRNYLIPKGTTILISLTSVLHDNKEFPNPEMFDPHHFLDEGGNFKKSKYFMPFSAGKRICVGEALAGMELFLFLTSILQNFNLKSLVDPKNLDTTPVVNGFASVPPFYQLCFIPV
CYP2C19 act = human CYP2C19 activators, primary screen, biochemical, luminescence. 96,000 tested, under 10 active. recombinant CYP2C19, luciferin-H EGE luminescence; stronger effect = higher value; 0 = fully inhibited enzyme, 1 = untreated enzyme. AID 1025, 2008. activation factor at 5 µM. Cytochrome P450 2C19 (Homo sapiens), P33261;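 active = activation factor of at least 2 at 5 µM in the primary screen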;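 note: 0 = wells with 2.5 mM tranylcypromine and 1 = vehicle-only wells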
CYP2C9 act = human CYP2C9 activators, primary screen, biochemical, luminescence; AID 1024, 2008; activation factor at 5 µM; hit rate 1.4% among 96,000; recombinant CYP2C9, luciferin-H conversion; stronger effect = higher value; factor 1 = untreated enzyme, 0 = blocked;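 active = activation factor of 2 or more for CYP2C9 at a 5 µM dose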;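 note: 0 = sulfaphenazole-blocked wells and 1 = vehicle-only wells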
Active calls of the source: *; · = no result given. Hits are enriched below; roughly 27% of the tested compounds scored in any of these assays.

SMILES	CYP2C19 inhib	EphB4 ephrin blk	CYP2C9 inh	CYP2C19 act	CYP2C9 act
Brc1ccc(CN2CCN(c3ccccn3)CC2)s1	99*	6	90*	0	0.1
O=c1[nH]c2c(c3c1CCCC3)CCCC2	4	8	-5	1	1.1
O=C(Nc1ccc(F)cc1F)c1sccc1SCc1cccc(C(F)(F)F)c1	26	1	58*	0.7	0.4
C=C1CC2C=C(NC(C)=O)CC(C1)C2 (stereo not given)	20	1	4	0.8	1
OCc1ccccc1CNCc1ccccc1	62*	-1	8	0.4	0.9
CCOc1ccccc1OCC(=O)Nc1ccc(N2CCCCC2)cc1	4	-2	-156	1	2.6*
COC(=O)C(CCCCNC(=O)OCc1ccccc1)NC(=O)CN (stereo not given)	51*	3	44	0.5	0.6
COc1ccc(OC)c(S(=O)(=O)NCC2CCCO2)c1 (stereo not given)	20	2	2	0.8	1
COc1ccccc1CNC(=O)C1CCN(S(=O)(=O)c2cccc3cccnc23)CC1	64*	-3	-154	0.4	2.5*
CCOc1ccc(C2=Nn3c(nnc3-c3ccc(OC)cc3)SC2)cc1	-1	7	11	1	0.9
CC(C)(C)Nc1ncnc2c1cnn2-c1ccccc1	36	·	63*	0.6	0.4
CCOc1ccc(NC(=O)c2ccc(Br)o2)c([N+](=O)[O-])c1	4	-10	-25	1	1.3
CCCC(=O)NCCCc1nc2ccccc2n1CC	-2	-7	-71	1	1.7
CCOC(=O)c1cnc(SCC(=O)Nc2ccc(N3CCOCC3)cc2)nc1N	-8	6	1	1.1	1
N#Cc1c(NCCN)nc(-c2ccccc2)c2c1CCCC2	4	-6	19	1	0.8
O=C(CN(Cc1ccco1)S(=O)(=O)c1cccs1)Nc1ccccc1C(F)(F)F	90*	-3	79*	0.1	0.2
CCOC(=O)Cc1csc(NC(=O)c2ccc(S(=O)(=O)N3CCCC3)cc2)n1	79*	-8	88*	0.2	0.1
Cc1cccc(C(=O)Oc2ccccc2-c2nnco2)c1	2	9	-15	1	1.1
CC1CCCN(Cc2nc3c(c(=O)n(C)c(=O)n3C)n2CC(N)=O)C1 (stereo not given)	18	-6	-4	0.8	1
CC1(C)CC(=O)C2=C(C1)N(N1CCOCC1)C(N)=C(C#N)C2c1cccnc1 (stereo not given)	5	5	8	0.9	0.9
O=C1CC(N(C(=O)c2ccco2)c2cccc(Cl)c2)C(=O)N1c1cccc(Cl)c1 (stereo not given)	91*	-1	92*	0.1	0.1
COC(=O)c1c(NC(=O)C2(C)Cc3ccccc3C(=O)O2)sc2c1CCCC2 (stereo not given)	60*	-2	56*	0.4	0.4
O=C(c1ccc2c(=O)n(-c3ccccc3)c(=O)[nH]c2c1)N1CCCCC1	-9	0	-5	1.1	1.1
Cn1c(=O)[nH]c(=O)c2c1nc(NCCCn1ccnc1)n2CCOc1ccccc1	99*	7	98*	0	0
COc1cc(S(=O)(=O)N(Cc2ccc(C)cc2)C2CCCCC2)ccc1-n1cnnn1	86*	·	84*	0.1	0.2
SMILES	CYP2C19 inhib	EphB4 ephrin blk	CYP2C9 inh	CYP2C19 act	CYP2C9 act
O=C(Nc1ccccc1C(=O)N1CCN(c2ccccc2)CC1)c1ccco1	62*	-2	57*	0.4	0.4
CC(C)CCn1nnnc1C(c1ccc(N(C)C)cc1)N1CCN(C(=O)c2ccco2)CC1 (stereo not given)	90*	1	66*	0.1	0.3
CCCc1nc(SCC(=O)c2ccccc2)c2c(=O)n(C)c(=O)n(C)c2n1	3	7	86*	1	0.1
CCOc1ccc(OCCSc2nnnn2-c2ccccc2)cc1	31	-4	50*	0.7	0.5
COC(=O)c1ccc(NC(=O)c2ccccc2NS(C)(=O)=O)cc1	23	-2	66*	0.8	0.3
COc1ccc(OC(C)=O)c(C2c3cc(OC)c(OC)cc3CCN2C(C)=O)c1 (stereo not given)	35	·	30	0.7	0.7
CC(C)CC1C(C#N)=C(N)SC(N)=C1C#N	42	3	13	0.6	0.9
